Screening results: PubChem BioAssay, Broad Institute
Sampled rows, rich in hits. Any-hit rate of the full collection: about 3.1%.
MLL AF4-AF9 inh = blocks AF4 peptide binding to human AF9; P42568; AlphaScreen, biotin-AF4 peptide binding to FLAG-AF9; inhibition, % at 10 µM; 0.47% of 350,000 active; AID 651704;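 active means every replicate reaching a set inhibition limit, whatever the replicate mean, cut at about 25% in these data; inconclusive means mean inhibition reaches that limit but some replicates miss it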
Target sequence (P42568 whole entry, looked up): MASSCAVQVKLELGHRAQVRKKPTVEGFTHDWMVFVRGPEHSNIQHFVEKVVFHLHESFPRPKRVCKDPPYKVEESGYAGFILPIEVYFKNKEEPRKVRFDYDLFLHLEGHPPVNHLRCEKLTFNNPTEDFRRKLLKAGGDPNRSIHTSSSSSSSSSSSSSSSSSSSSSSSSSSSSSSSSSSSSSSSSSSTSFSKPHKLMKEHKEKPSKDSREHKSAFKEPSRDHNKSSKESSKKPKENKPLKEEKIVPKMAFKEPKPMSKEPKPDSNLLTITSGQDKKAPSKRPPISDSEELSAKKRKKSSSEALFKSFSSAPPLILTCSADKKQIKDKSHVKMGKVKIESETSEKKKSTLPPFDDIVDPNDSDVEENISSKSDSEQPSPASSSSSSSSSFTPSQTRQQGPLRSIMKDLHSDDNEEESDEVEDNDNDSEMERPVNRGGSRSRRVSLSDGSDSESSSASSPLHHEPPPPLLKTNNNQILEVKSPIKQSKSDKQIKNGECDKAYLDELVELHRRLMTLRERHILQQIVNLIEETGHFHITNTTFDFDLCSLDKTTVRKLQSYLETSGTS
RAD54 inh = inhibitors of human RAD54 branch migration | 0.14% of 360,000 active | Q92698 | RAD54 Holliday junction branch migration, FAM/BHQ fluorescence | inhibition, % at 10.4 µM | AID 602329;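 active means mean normalized replicate activity at least 40 and at least half of replicates scoring 40 or more; inconclusive means only one of the two criteria met; inactive means mean below 40 and under half of replicates reaching 40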;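 further: inhibitors cause a drop in the FAM fluorescence signal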
DENV2 CPE rescue = inhibitors of DENV2 cytopathic effect | DENV2-infected cells, cytopathic effect rescue, plate reader | CPE inhibition, % at 9.99 µM | AID 651640 | 1.7% of 350,000 active; in the data active means CPE inhibition above about 20%, passing the limit was not always enough; inconclusive means no clear call, values can overlap the other calls; tested in BHK-21 cells
GSIS activator = GLuc luminescence reporter in INS-1E cells, primary screen for activators of glucose-dependent secretion of insulin | INS-1E GLuc reporter insulin secretion, 2-3 h | activation, % at 16.6 µM | 0.61% of 370,000 active | AID 743287;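 active means lowest replicate activation of at least 40%, so every replicate reaches that level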
dFosB activator = enhances mouse delta FosB homodimer DNA binding; purified delta FosB, TAMRA-CDK5 oligo fluorescence polarization; percent of positive-control signal above neutral wells; activation, % at 25 µM; 0.99% of 340,000 active; AID 493131;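 active means mean activation above about 17%, with every replicate also reaching it, limit read from the data, passing the limit was not always enough; inconclusive means only one of the two conditions met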
RAD52 inh = inhibitors of human RAD52 DNA annealing; recombinant RAD52 DNA annealing, FRET fluorescence; P43351; 0.46% of 360,000 active; inhibition, % at 18.7 µM;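 active means every replicate showing at least 50% inhibition; inconclusive means mean inhibition at least 50% but not in every replicate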
Rad54 DNA ctr = DNA binding artifact in Rad54 counter-screen | Acridine orange-DNA displacement, fluorescence polarization, 20 min | AID 651673 | shares compounds with RAD54 inh | 8% of 460 active | AC50, µM (highest dose often 35 µM);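 active means signal drop giving an AC50 within twice the top valid tested concentration of each sample, actives reach about 35 µM in these data; inactive means activity opposite to expected, plus the rest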;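 further: polarization loss reports compound binding to salmon sperm DNA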
AlphaScreen intf = AlphaScreen signal interference counter-screen hit; AC50, µM (top dose mostly 12 µM); 45% of 530 active; signal luminescence; shares compounds with MLL AF4-AF9 inh; AID 720494; cut-off not given, nearly all actives have AC50 up to about 14 µM
RAD52 DNA ctr = counter-screen for RAD52 inhibitors: DNA binding compounds; AC50, µM; AID 652128; Salmon sperm DNA/acridine orange FP displacement; 8% of 1,000 active; shares compounds with RAD52 inh;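 active means fitted half-maximal concentration for signal loss at or below twice the highest dose tested, in every separate run, actives reach about 64 µM in these data; inconclusive means runs disagree, or flat partial signal loss, or poor fit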
Large screens that a line does not name were inactive (follow-up assays come after a bar, where shown); ! = not confirmed by another sample.

O=S(=O)(c1ccc(Cl)cc1)N1CCN(Cc2ccc(O)c3ncccc23)CC1	MLL AF4-AF9 inh 75.0 (no result: RAD54 inh) | AlphaScreen intf inactive
CC(C)N1CCN(c2ccc(OCC3COC(Cn4cncn4)(c4ccc(Cl)cc4Cl)O3)cc2)CC1 (stereo not drawn)	none (no result: RAD54 inh) | AlphaScreen intf inactive
O=C(Nc1ccccc1)c1ccc2c(c1)CCN2S(=O)(=O)c1ccccc1	none
C[C@@H]1CN([C@H](C)CO)C(=O)c2cc(NC(=O)Nc3ccccc3)ccc2O[C@@H](C)CCCCO[C@@H]1CN(C)S(=O)(=O)c1cccs1	none (no result: dFosB activator)
O=C(COc1cc(F)ccc1[N+](=O)[O-])Nc1ccc(N2CCCCC2)cc1	MLL AF4-AF9 inh inconclusive | AlphaScreen intf inactive
CCOc1ccc(Nc2nc(NCC3CCCO3)c3ccccc3n2)cc1 (stereo not drawn)	MLL AF4-AF9 inh 27.8, dFosB activator inconclusive (no result: RAD54 inh) | AlphaScreen intf inactive
C[C@@H]1CN([C@@H](C)CO)C(=O)c2cc(NS(C)(=O)=O)ccc2O[C@H]1CN(C)Cc1ccc(Cl)c(Cl)c1	none (no result: dFosB activator)
Oc1c(C(c2ccccn2)N2CCCCC2)cc(Cl)c2cccnc12 (stereo not drawn)	MLL AF4-AF9 inh 58 | AlphaScreen intf 8.7µM
C[C@H](CO)N1C[C@H](C)[C@H](CN(C)C(=O)CCCN(C)C)OCCCC[C@H](C)Oc2ccc(NC(=O)Nc3ccc(F)cc3)cc2C1=O	none (no result: dFosB activator)
CCCC#Cc1ccc2c(c1)O[C@H](CN(C)C(=O)NC(C)C)[C@@H](C)CN([C@H](C)CO)S2(=O)=O	none (no result: dFosB activator)
Cc1cccc(N=NC(=S)NNc2cccc(C)c2)c1	MLL AF4-AF9 inh 36 (no result: RAD54 inh) | AlphaScreen intf 1µM
Cc1cc(C)c2c(c1)c1nnc(SCCN3CCCCC3)nc1n2C	RAD54 inh 73, RAD52 inh 86 | Rad54 DNA ctr inactive | RAD52 DNA ctr inactive
COc1ccc(NC(=O)N(C)C[C@H]2Oc3ccc(NC(=O)Cn4cnnn4)cc3CC(=O)N([C@@H](C)CO)C[C@H]2C)cc1	none (no result: dFosB activator)
CCN(CC)c1ccc(CN2CCC(C(=O)NCc3ccc(C)cc3)CC2)cc1	MLL AF4-AF9 inh inconclusive (no result: RAD54 inh) | AlphaScreen intf inactive
CN(C)CCCNc1nc2cc(-c3ccccc3)sc2c(=O)n1C	RAD54 inh inconclusive, RAD52 inh 54 (no result: dFosB activator) | Rad54 DNA ctr inactive | RAD52 DNA ctr inactive
CN1CCN(C(c2ccc(C(F)(F)F)cc2)c2cc(Cl)c3cccnc3c2O)CC1 (stereo not drawn)	MLL AF4-AF9 inh 81 (no result: RAD54 inh, dFosB activator) | AlphaScreen intf 2.1µM
C[C@@H]1CN([C@@H](C)CO)S(=O)(=O)c2ccc(-c3cccc(C(=O)N(C)C)c3)cc2O[C@H]1CN(C)C	none (no result: dFosB activator)
COCCN=c1scc(-c2ccco2)n1/N=C/c1ccc(O)c(O)c1O	MLL AF4-AF9 inh 33 | AlphaScreen intf inactive
CCN(CC)CCCNc1ccc2ncn3c4ccc(O)cc4c(=O)c1c23	dFosB activator 38 (no result: RAD54 inh) | AlphaScreen intf inactive
COCC(=O)N1CCCCN2[C@H](CO)[C@H](c3ccc(-c4ccc(C)cc4)cc3)[C@@H]2C1	DENV2 CPE rescue inconclusive (no result: dFosB activator)
C[C@@H]1ON(C)[C@H]2C[C@H]3c4[nH]c5ccc(-c6ccc7c(c6)OCO7)cc5c4CCN3C[C@@H]12	MLL AF4-AF9 inh 31 (no result: dFosB activator) | AlphaScreen intf inactive
O=C(C[C@@H]1C=C[C@H](NC(=O)C2CCOCC2)[C@H](CO)O1)NCc1ccccc1Cl	none (no result: RAD54 inh, dFosB activator)
Cn1c(=O)cc2c3c(c(N4CCCCC4)ccc31)C(=O)c1ccccc1-2	MLL AF4-AF9 inh 54.3 (no result: dFosB activator) | AlphaScreen intf 10.3µM
C[C@H]1CN([C@@H](C)CO)S(=O)(=O)c2ccc(C3=CCCCC3)cc2O[C@@H]1CN(C)C(=O)c1ccccc1	none (no result: dFosB activator)
Cc1csc(Nc2ccccc2)[n+]1-c1ccccc1	MLL AF4-AF9 inh 27.8 (no result: RAD54 inh) | AlphaScreen intf inactive
C[C@@H](NC(=O)C[C@H]1C[C@H]2c3cc(NC(=O)C4CCOCC4)ccc3O[C@H]2[C@H](CO)O1)c1ccccc1	none (no result: dFosB activator)
CN(C)CCCNc1nc2cc(-c3ccc(F)cc3)sc2c(=O)n1C	RAD54 inh 70, DENV2 CPE rescue inconclusive, RAD52 inh 71 (no result: dFosB activator) | Rad54 DNA ctr inactive | RAD52 DNA ctr inactive
COc1ccc(CN(C)C[C@H]2OCCCC[C@H](C)Oc3ccc(NS(=O)(=O)c4ccc(C)cc4)cc3C(=O)N([C@H](C)CO)C[C@H]2C)cc1	none (no result: dFosB activator)
OC(CN1CCCCC1)Cn1c2ccc(Cl)cc2c2cc(Cl)ccc21 (stereo not drawn)	RAD54 inh 55, RAD52 inh 59 | Rad54 DNA ctr inactive | RAD52 DNA ctr inactive
COc1ccc(NC(=O)Nc2ccc3c(c2)[C@@H]2C[C@@H](CC(=O)NCC(F)(F)F)O[C@@H](CO)[C@@H]2O3)cc1	none (no result: dFosB activator)
Cc1ccc(NC(=O)CSc2nccn2C)cc1F	none
Cn1ccc2c(N3CCCCC3)cc3c(c21)C1CCC3C1 (stereo not drawn)	MLL AF4-AF9 inh 52.4 (no result: dFosB activator) | AlphaScreen intf inactive
CCOc1ccc(Nc2c3ccccc3nc3ccccc23)cc1	MLL AF4-AF9 inh 37, RAD54 inh 106, dFosB activator 86, RAD52 inh 85 | Rad54 DNA ctr 27µM | RAD52 DNA ctr inactive
CN(C)CC(=O)N[C@@H]1CC[C@@H](CCNC(=O)C2CCCC2)O[C@H]1CO	none (no result: dFosB activator)
CCCC(=O)NC(c1ccc(N(C)C)cc1)c1ccc2cccnc2c1O (stereo not drawn)	MLL AF4-AF9 inh 50.1 (no result: GSIS activator) | AlphaScreen intf 1.51µM
C[C@H](CO)N1C[C@H](C)[C@H](CN(C)S(=O)(=O)c2cccs2)Oc2ccc(NC(=O)Cn3cnnn3)cc2C1=O	none (no result: dFosB activator)
CNC[C@H]1Oc2ccc(NS(=O)(=O)c3ccc(F)cc3)cc2CC(=O)N([C@@H](C)CO)C[C@@H]1C	DENV2 CPE rescue inconclusive (no result: dFosB activator)
c1ccc2c(Nc3ccc4c(c3)OCCO4)c3c(nc2c1)CCCC3	none (no result: RAD54 inh) | AlphaScreen intf inactive
Cc1cc(N=Nc2ccc(Cl)cc2)cc(CN2CCOCC2)c1O	MLL AF4-AF9 inh 30 (no result: GSIS activator) | AlphaScreen intf inactive
CN1c2ccc(-c3ccc(F)cc3)cc2[C@@H]2[C@@H](CCN2C(=O)Cc2ccccn2)[C@@H]1CO	DENV2 CPE rescue inconclusive (no result: dFosB activator)
COc1cc(O)c(C(CCN2CCN(c3ccccc3)CC2)c2ccc(N(C)C)cc2)c(OC)c1 (stereo not drawn)	MLL AF4-AF9 inh 50 (no result: GSIS activator) | AlphaScreen intf inactive
Cc1cc2c(cc1C)N[C@]1(C[C@H]3CCCC(=O)N4CC[C@@H](C1)[C@@H]34)C(=NC(C)(C)CC(C)(C)C)N2	MLL AF4-AF9 inh 50 (no result: GSIS activator) | AlphaScreen intf inactive
Cn1c(N)c(C(=O)N/N=C/c2ccccc2)sc1=S	none
C[C@@H]1CN([C@H](C)CO)C(=O)c2cc(NC(=O)Nc3ccc(C(F)(F)F)cc3)ccc2O[C@@H](C)CCCCO[C@H]1CN(C)Cc1ccccc1	none (no result: dFosB activator)
C[C@@H]1CN([C@@H](C)CO)C(=O)c2cc(NC(=O)Nc3ccc(C(F)(F)F)cc3)ccc2O[C@H]1CN(C)S(=O)(=O)c1ccc(Cl)cc1	none (no result: dFosB activator)
